From PubChem BioAssay (NCI)
About 79,000 compounds went through this panel and 15% of them were active in at least one assay; those are over-represented in the sample as a whole. A number with no mark means an inactive call. Activity calls are given as the source filed them. Cut-off read from the data, not from the text of the source: active = growth inhibition above about 70%; inactive = the rest.

Assays:
[1] = NCI Yeast Anticancer Drug Screen. Data for the rad50 strain (AID 155);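 note: 0% = growth of vehicle-only cultures of the same strain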; settings: S. cerevisiae rad50 strain growth inhibition; at 50.0 µM; stronger effect = higher value
How it was run: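 Cells are treated with compound, grown, and their growth is then scored against vehicle-only cultures of the same repair-deficient yeast strain.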

[2] = NCI Yeast Anticancer Drug Screen. Data for the mec2-1 strain (AID 157); settings: S. cerevisiae mec2-1 strain, at 50.0 µM, stronger effect = higher value
How it was run: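 Compounds were applied to mec2-1 yeast cells. Their growth was then compared with that of vehicle-treated cultures to give growth inhibition.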

[3] = NCI Yeast Anticancer Drug Screen. Data for the sgs1 mgt1 strain (AID 161);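 note: 0% = growth of cultures given vehicle only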; settings: S. cerevisiae sgs1 mgt1 strain, at 50.0 µM, stronger effect = higher value
How it was run: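 Growth of a repair-deficient yeast mutant was monitored after compound treatment and expressed as inhibition relative to vehicle-treated cultures.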

[4] = NCI Yeast Anticancer Drug Screen. Data for the cln2 rad14 strain (AID 165);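 note: 0% = growth equal to vehicle treated cultures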; settings: S. cerevisiae cln2 rad14 strain, at 50.0 µM, stronger effect = higher value
How it was run: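 Strain: cln2 rad14 yeast, altered in cell cycle control and DNA damage repair. Read-out: growth inhibition vs vehicle.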

[5] = NCI Yeast Anticancer Drug Screen. Data for the bub3 strain (AID 167); settings: S. cerevisiae bub3 mutant strain, at 50.0 µM, stronger effect = higher value
How it was run: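 Part of a panel of yeast mutants defective in DNA damage repair or cell cycle regulation. Each strain is grown with compound, and inhibition is calculated relative to solvent-treated cultures.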

[6] = NCI Yeast Anticancer Drug Screen. Data for the mlh1 rad18 strain (AID 175); settings: S. cerevisiae mlh1 rad18 strain growth inhibition; at 50.0 µM; stronger effect = higher value
How it was run: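 A repair-deficient yeast strain is exposed to test compound, and growth is scored relative to vehicle-treated controls.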

Row | Compound | growth inhibition [1] | growth inhibition [2] | growth inhibition [3] | growth inhibition [4] | growth inhibition [5] | growth inhibition [6]
1 | COc1cc(N=C2C=CC(=O)C=C2)c2ncccc2c1 | 2.95% | 1.05% | 4.1% | -33.1% | -0.7% | 3.75%
2 | COC(=O)/C=C1\CCC(C)O1 (stereo unspecified) | -1.35% | -26.6% | -27.7% | 8% | -19.2% | 16%
3 | O=[N+]([O-])c1cnc(/C=[N+](\[O-])C2CCCCC2)n1CCO | 3.7% | 17.6% | -0.3% | 13.7% | 16.6% | 9.8%
4 | CCCOCC(O)CNCCNCC(O)COCCC (stereo unspecified) | 4.1% | -2.7% | 8.15% | -34.5% | -3.65% | 7.3%
5 | N#CCCCCN1CCCC1 | 32.2% | -8.7% | 3.4% | 12.7% | 10.1% | 9.05%
6 | CC(=O)NNC(=S)/N=C/c1c(C)[nH]n(-c2ccccc2)c1=O | 4.6% | -7.95% | -22.1% | 2.65% | -6.85% | 17.6%
7 | Nc1ccc(C2NC(=O)Cc3c2ccc2ccccc32)cc1 (stereo unspecified) | 9.8% | 9.7% | 7.45% | -43.4% | 10.3% | 13.6%
8 | OC1CC/C=C\CC/C=C/CCC1O (stereo unspecified) | -5.75% | 6.45% | 0.5% | 24.1% | 3.8% | 0.55%
9 | CCCCSc1ccc2n(C)c(-c3ccc(/C=N\NC(=O)c4ccc(C(=O)N/N=C\c5ccc(-c6c[n+]7cc(SCCCC)ccc7n6C)cc5)cc4)cc3)c[n+]2c1 | -15.8% | -14.7% | -17.9% | -8.45% | -7.1% | -1.65%
10 | CCCN=C(NNC(N)=O)C(C)=O | 24.9% | 7.9% | -4.35% | 5.55% | 15.7% | -1.45%
11 | N#CCC(=O)NCCc1c[nH]c2ccccc12 | -18.1% | 0.2% | -14.7% | -32.8% | -6.1% | -27.8%
12 | CCOC(=O)C(C(=O)OC(c1ccccc1)c1ccccc1)(C(c1ccccc1)c1ccccc1)C(c1ccccc1)c1ccccc1 | 0.45% | 18% | 1.65% | -9.25% | -1.4% | -10.8%
13 | O=C(/C(=C/c1ccc(Cl)cc1)c1ccccc1)c1ccccc1 | 9.2% | -28.4% | 6.45% | 13.9% | -21.1% | -2.75%
14 | Nc1ccc(C(C(=O)O)c2ccccc2)cc1Cl (stereo unspecified) | 22.6% | -9% | 20.9% | -1.55% | 12.3% | 5.65%
15 | C=CCOC(=O)C(O)C=C (stereo unspecified) | 7.9% | -12.3% | 2.3% | 16.4% | -1.6% | 11.6%
16 | CC(=O)C1=C2CCC3C(CCC4CC(O)CCC43C)C2CC1 (stereo unspecified) | -3.95% | -3.35% | 10.9% | -9.45% | -8% | 11.2%
17 | CCOC(=O)C1Cc2cc(C)c(C)cc2N(C)C1=O (stereo unspecified) | 7.6% | -10.2% | 5.9% | -22.5% | 22.1% | -3.6%
18 | COc1ccc(C(=O)Oc2ccccc2C)cc1 | 5.9% | -26.4% | -6.1% | -11% | -6.8% | -1.95%
19 | COC(=O)CCCCCN1C(=O)c2cccc([N+](=O)[O-])c2C1=O | 20.6% | 7.2% | 15.6% | 20.9% | 15.2% | 20.6%
20 | c1ccc(CN2CCCCC2)nc1 | -12.9% | -20.7% | -11.1% | 10.6% | -10.2% | -10.2%
21 | O=C(NC(O)(C(F)(F)F)C(F)(F)F)c1ccccc1 | -5.35% | 6.85% | 10.7% | 0.9% | -7.05% | -6.95%

Row | Compound | growth inhibition [1] | growth inhibition [2] | growth inhibition [3] | growth inhibition [4] | growth inhibition [5] | growth inhibition [6]
22 | COc1cc(NCCC2CCCCN2C)c2ncccc2c1 (stereo unspecified) | -3.9% | -22.4% | 8.55% | 1.8% | 13.6% | 22.1%
23 | Cc1cccc(NC(=O)Nc2cccc(C)c2)c1 | -3.75% | -2.95% | -2% | -25.9% | -22.1% | -18.2%
24 | S=C(Nc1ccc2c(c1)Cc1ccccc1-2)Nc1ccc2c(c1)Cc1ccccc1-2 | 25.8% | 18.9% | -39.7% | -12.7% | 27% | 31%
25 | c1ccc(C(c2ccccc2)c2ccccc2)cc1 | -20.6% | -20.4% | -16.1% | -10.3% | -8.7% | -23.6%
26 | CC(=O)N(C(=O)CC(=O)N1N=C(c2ccccc2)C(N=Nc2ccccc2[N+](=O)[O-])C1=O)c1ccc(Cl)cc1 (stereo unspecified) | -4.3% | -21.8% | -0.2% | -37% | -27.2% | -19%
27 | Brc1cncc(Br)c1 | 31.9% | -9.35% | -13.3% | -2.1% | -12.2% | 1.4%
28 | COc1ccc2[nH]c3c4c(c(C)cc3c2c1)OC(C)(C)C=C4 | 16.2% | -5.75% | -4.05% | -43.3% | -16.6% | -6.15%
29 | CCOC(=O)CSc1cc(C)[o+]c(C)c1 | 4.6% | 6.25% | 6.8% | 15% | -6.4% | -3.15%
30 | CN(C)CCCN=C(N)N | 1.25% | -20.9% | -23.9% | 20.4% | -57.5% | -4.1%
31 | NC(CO)C(=O)NCC(=O)O (stereo unspecified) | -29.5% | 5.75% | -30.2% | -79.5% | -18.2% | -23.9%
32 | FC1C2=C(SC1(F)F)C1CCC2C1 (stereo unspecified) | 4.9% | -2.2% | 28.1% | 17.9% | -4.05% | 12.9%
33 | COC(=O)/C=C(\C)Nc1cccc([N+](=O)[O-])c1 | -15.2% | -0.65% | -18.9% | -36.9% | -0.75% | -7.3%
34 | CCCCCCCCCCCCC(N)C(=O)O (stereo unspecified) | 3.55% | -9.15% | 28% | -15.8% | 6.7% | -1.3%
35 | CC1CN=C(N(C(=O)Nc2ccc(Cl)c(Cl)c2)c2ccccc2)S1 (stereo unspecified) | -47.3% | 3.6% | -5.7% | 23.8% | -2.55% | -3.3%
36 | COC1=NC(NC2OCC(O)C(O)C2O)=C(NC(C)=O)CN1C (stereo unspecified) | -46.5% | -41.4% | -20.1% | -3.65% | -31.7% | -22.4%
37 | COC(=O)/C=C/c1cc(OC)c2c(c1)C(C(=O)OC)C(c1ccc(O)c(OC)c1)O2 (stereo unspecified) | -2.75% | 7.6% | -38.4% | -17.6% | -23.8% | -8.95%
38 | COc1ccc(OC)c(NC(C)=O)c1 | -30.4% | -12.2% | -16.3% | -3.05% | -24.4% | -8.55%
39 | O=[N+]([O-])c1sc2ccccc2c1Br | 98% (active) | 98.7% (active) | 98.8% (active) | 99% (active) | 99.1% (active) | 98.7% (active)
40 | COc1ccc2c(c1OC)C(=O)C2 | -21.1% | 12.1% | -20.9% | 9% | -16.8% | -2.35%
41 | CC(C)(C)c1ccc(C(=O)NCSCC(NC(=O)CCC(N)C(=O)O)C(=O)NCC(=O)O)cc1 (stereo unspecified) | -10.4% | 1% | -10.7% | -7.75% | 0.85% | 14.8%
